From article PMC5540273 (PLoS ONE, 2017)

Assays:
Settings in all cases: concentration: 1 μM, replicates: in singlicate; n = 1
DCAMKL2 = test system: T1, DCAMKL2
T1 construct: gene DCLK2

DCAMKL3 = test system: T2, DCAMKL3
T2 construct: gene DCLK3

DDR1 = test system: DDR1
DDR2 = test system: DDR2
DLK = test system: T3, DLK
T3 construct: gene MAP3K12

DMPK2 = test system: T4, DMPK2
T4 construct: gene CDC42BPG

DMPK = test system: DMPK
DRAK1 = test system: T5, DRAK1
T5 construct: gene STK17A

DRAK2 = test system: T6, DRAK2
T6 construct: gene STK17B

DYRK1A = test system: DYRK1A
DYRK1B = test system: DYRK1B
DYRK2 = test system: DYRK2
EGFR = test system: EGFR
EIF2AK1 = test system: EIF2AK1
EPHA1 = test system: EPHA1
EPHA2 = test system: EPHA2
EPHA3 = test system: EPHA3
EPHA4 = test system: EPHA4
EPHA5 = test system: EPHA5
EPHA6 = test system: EPHA6
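Also: KINOMEscan kinase panel screen.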

SMILES	%Inh (DCAMKL2)	%Inh (DCAMKL3)	%Inh (DDR1)	%Inh (DDR2)	%Inh (DLK)	%Inh (DMPK2)	%Inh (DMPK)	%Inh (DRAK1)	%Inh (DRAK2)	%Inh (DYRK1A)	%Inh (DYRK1B)	%Inh (DYRK2)	%Inh (EGFR)	%Inh (EIF2AK1)	%Inh (EPHA1)	%Inh (EPHA2)	%Inh (EPHA3)	%Inh (EPHA4)	%Inh (EPHA5)	%Inh (EPHA6)
Cl.c1ccc(-c2ccc3c(Nc4ccc5[nH]ncc5c4)ccnc3c2)nc1 [GW440137]	0%	0%	67%	3%	1%	6%	0%	0%	6%	21%	31%	26%	66%	0%	32%	0%	7%	2%	0%	28%
Cn1cc(-c2ccc3c(c2)CCN3C(=O)Cc2cccc(F)c2)c2c(N)ncnc21 [GSK2603358]	0%	32%	69%	30%	22%	50%	0%	0%	0%	15%	1%	4%	35%	87%	16%	0%	0%	7%	0%	15%
Nc1n[nH]c2cnc(-c3ccccc3)cc12 [SB-642124]	0%	10%	2%	18%	19%	0%	31%	44%	0%	91.4%	75%	88%	38%	4%	26%	16%	0%	12%	0%	6%
COc1cccc(-c2ccc3c(NC(=O)C4CC4)n[nH]c3n2)c1 [SB-710903]	0%	6%	0%	52%	72%	0%	0%	2%	4%	52%	0%	73%	20%	5%	20%	0%	0%	20%	0%	23%
CN(C)S(=O)(=O)c1cc(-c2ccc3nccc(-c4cccc(S(N)(=O)=O)c4)c3c2)cnc1N [GSK1669921]	6%	0%	100%	5%	0%	0%	10%	0%	0%	37%	0%	44%	18%	8%	10%	9%	0%	20%	0%	18%
Cl.Cl.NCC(NC(=O)c1cc(-c2ccccc2)c(-c2ccnc3[nH]ccc23)s1)c1ccccc1 (stereo not drawn) [GSK1321561]	0%	10%	99.7%	76%	35%	94.7%	82%	41%	0%	13%	100%	25%	84%	0%	26%	21%	38%	2%	6%	34%
COC(=O)Nc1nc2ccc(Oc3ccc(NC(=O)Nc4cc(C(F)(F)F)ccc4F)cc3)cc2n1C.Cl [GW692089]	0%	9%	100%	99.9%	31%	0%	0%	0%	9%	2%	26%	0%	0%	0%	36%	75%	26%	65%	0%	84%
Cl.Cl.NCC(NCc1ccc(-c2ccnc3[nH]ccc23)s1)c1ccccc1 (stereo not drawn) [GSK1321565]	0%	0%	0%	34%	0%	25%	81%	75%	6%	38%	25%	80%	24%	0%	24%	0%	0%	0%	0%	0%
COc1ccc(-c2coc3ccc(-c4nnc(SCc5ccc(OC)c(C(F)(F)F)c5)o4)cc23)cc1	8%	0%	2%	0%	0%	0%	0%	0%	0%	0%	0%	14%	0%	5%	0%	2%	0%	8%	18%	17%
Cc1ccc(S(=O)(=O)Nc2ccc(Nc3nccc(Nc4cccc5[nH]ncc45)n3)cc2)cc1 [GSK581271]	5%	21%	82%	36%	0%	0%	0%	61%	7%	16%	0%	12%	42%	0%	66%	21%	0%	13%	0%	0%
C[C@@H](Oc1cc(-n2cnc3cc(-c4ccnc(NCCS(C)(=O)=O)c4)ccc32)sc1C(N)=O)c1ccccc1Cl [GSK907232]	1%	0%	0%	0%	12%	0%	0%	0%	4%	31%	0%	15%	35%	1%	9%	16%	0%	10%	0%	23%
Cl.c1ccc(-c2ccc3c(Nc4ccc5[nH]ccc5c4)ccnc3c2)nc1 [GW440138]	0%	17%	99.4%	79%	43%	0%	0%	0%	2%	0%	0%	0%	89%	0%	48%	1%	8%	0%	0%	54%
O=C(O)C(F)(F)F.O=C(O)C(F)(F)F.O=c1[nH]ccc2nc(N[C@@H]3CCCNC3)nc(Nc3ccc(S(=O)(=O)N4CCOCC4)cc3)c12 [GSK2177277]	100%	99.5%	18%	82%	95.6%	92.7%	99.7%	98.4%	94%	84%	0%	59%	45%	21%	25%	28%	98.9%	57%	32%	62%
Cc1ccc(F)c(C(=O)Nc2cccc(-c3nn4ccccc4c3-c3ccnc(Nc4cccc(F)c4)n3)c2)c1F [GSK361061]	13%	70%	100%	87%	7%	85%	13%	0%	0%	11%	0%	5%	99.1%	9%	32%	26%	25%	20%	1%	32%
CN1CCN(Cc2cccc(-c3ccc4c(Nc5ccc(Oc6ccccc6)cc5)ccnc4c3)c2)CC1 [GW578342]	1%	59%	9%	33%	41%	0%	0%	10%	0%	1%	13%	0%	87%	0%	0%	4%	3%	0%	0%	7%
CC(C)(C)c1ccc2nccc(Nc3cccc(O)c3)c2c1 [GW856795]	0%	0%	62%	47%	16%	0%	3%	5%	1%	0%	48%	51%	63%	0%	74%	18%	21%	18%	37%	18%
O=c1[nH]cc(-c2ccc(N3CCOCC3)cc2)c2sc(-c3cn[nH]c3)cc12 [GSK2276055]	0%	0%	3%	0%	0%	0%	0%	35%	11%	99.8%	100%	89%	18%	0%	0%	0%	30%	0%	0%	0%
O=C(Nc1cccc(-c2nn3ncccc3c2-c2ccnc(Nc3ccccc3)n2)c1)c1c(F)cccc1F [GSK198271]	0%	20%	100%	91.8%	8%	99.8%	0%	0%	0%	18%	100%	26%	100%	52%	42%	10%	4%	0%	0%	8%
